Source: PubChem BioAssay
VP16 counter = VP16 counterscreen qHTS for inhibitors of ROR gamma transcriptional activity. Drosophila S2 Gal4-VP16 UAS-luciferase, luminescence, 20 h. Potency, µM (titrated, usually from 53.6 µM), for inactives: at the top dose activity, negative = inhibition, hits mostly inhibitors. AID 2546, 2010. 3.5% of 310,000 active;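 also: Gal4-VP16 expression switched on by copper sulfate through the metallothionein promoter; % is scaled to controls: 0 for no effect and ±100 for the full control effect; nearly all actives have a fitted effect of over 50% in size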
TGFb inhibitor = qHTS for Inhibitors of TGF-b | HepG2 CAGA-GFP TGF-b/SMAD3 reporter, GFP fluorescence, 18 h; TGF-beta stimulated, 500 pg/mL final | 1.2% of 410,000 active | AID 588855, 2011 | Potency, µM (doses to about 46.1 µM), without a hit: at the highest dose activity, negative = inhibition, hits mostly inhibitors; also: % is scaled to controls: 0 for no effect and ±100 for the full control effect; nearly all actives have a fitted effect of over 65% in size
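Using HEPG2 CAGA-GFP reporter cells at 1000 cells/well, we pinned test compounds, stimulated with recombinant TGF-beta (500 pg/mL final) and measured total well GFP after 18 h.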
RORgamma inh = qHTS for inhibitors of ROR gamma transcriptional activity | 5.4% of 310,000 active | Potency, µM (titrated, usually from 53.6 µM), for inactives: at the top dose activity change, negative = inhibition, usual class: inhibitors | Nuclear receptor ROR-gamma (Mus musculus), P51450 | Drosophila S2 Gal4-RORgamma UAS-luciferase reporter, 20 h; also: % is scaled to controls: 0 for no effect and ±100 for the full control effect; nearly all actives have a fitted effect of over 60% in size
Target sequence (P51450 whole entry, looked up, the tested form may be a part): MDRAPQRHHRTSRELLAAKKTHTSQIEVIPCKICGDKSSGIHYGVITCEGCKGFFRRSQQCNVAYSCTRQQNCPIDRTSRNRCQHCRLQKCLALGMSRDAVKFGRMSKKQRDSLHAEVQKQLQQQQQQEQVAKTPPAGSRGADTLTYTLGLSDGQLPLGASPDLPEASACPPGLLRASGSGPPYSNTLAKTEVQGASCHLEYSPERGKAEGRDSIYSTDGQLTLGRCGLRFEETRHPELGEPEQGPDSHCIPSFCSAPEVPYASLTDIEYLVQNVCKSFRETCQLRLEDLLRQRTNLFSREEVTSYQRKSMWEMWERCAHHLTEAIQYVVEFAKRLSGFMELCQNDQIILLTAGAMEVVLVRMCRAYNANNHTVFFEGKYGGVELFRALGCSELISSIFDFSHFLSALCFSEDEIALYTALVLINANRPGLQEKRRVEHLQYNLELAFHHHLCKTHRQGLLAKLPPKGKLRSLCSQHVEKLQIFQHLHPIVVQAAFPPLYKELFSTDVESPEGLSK
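Stable Schneider cell line, Gal4 DNA-binding domain fused to ROR gamma, UAS-luciferase. Cmpd 1 hr RT → CuSO4 700 uM final → 20 hr RT → luciferase reagent 10 min → luminescence.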
S2 tox = Viability Counterscreen for Primary qHTS for Inhibitors of ATXN expression | AID 651635, 2014 | 0.49% of 400,000 active | S2 cells (HEK-293 line with an ATXN2-luciferase reporter) viability, CellTiter-Fluor protease fluorescence, 24 h | Potency, µM (series often up to 56.7 µM), hits mostly cytotoxic; also: nearly all actives have a fitted effect of over 40% in size
HepG2 viability = qHTS for Inhibitors of TGF-b: Cytotox Counterscreen | HepG2 CAGA-GFP viability, ATP luminescence, 18 h | Potency, µM (doses to about 46.1 µM), for inactives: top-dose activity change, negative = cytotoxicity, usual class: cytotoxic | 0.76% of 410,000 active
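CellTiter-Glo luminescence gave cytotoxicity after 18 hours at 37 degrees C. The cells were HepG2 CAGA-GFP in 1% FBS DMEM, stimulated with 500 pg/mL TGF-beta after compound addition. %Activity was normalised to no-cell wells (complete cell-killing) and DMSO (no toxicity), and curves were fitted and classified.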
ATXN2 expr inh = Primary qHTS for Inhibitors of ATXN expression; HEK-293 ATXN2-luciferase reporter, luminescence, 24 h; Potency, µM (series often up to 57 µM), for inactives: at the top dose activity change, negative = inhibition, most hits filed as inhibitors; 0.72% of 360,000 active; AID 1745845, 2022; also: % is scaled to controls: 0 for no effect and ±100 for the full control effect; nearly all actives have a fitted effect of over 55% in size
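ATXN2-luciferase reporter cells (luciferase flanked by upstream and downstream ATXN2 gene portions) were treated 24 h at 37 °C with compounds at up to 57 uM. SteadyGlo luminescence gave expression; GF-AFC fluorescence gave viability.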
The depositor's hits bear a star; i = inactive; ? = inconclusive; nt = not tested or not shown; [ ] = dose if it differs, or a comment. Rows were chosen to be rich in hits. Some 6.1% of all compounds tested hit in one or more screens of this group. Calls follow the shape of the dose curve; as a rule, active = well fitted curve in the direction sought with a large enough effect; inconclusive = small, poorly fitted or top-dose-only effect, or another doubt; inactive = no such curve, though single readings can be large; an effect the other way counts as inactive or inconclusive. Potency is read from the fitted curve at half-maximal effect.

SMILES	VP16 counter	TGFb inhibitor	RORgamma inh	S2 tox	HepG2 viability	ATXN2 expr inh
Cc1ccc(-n2cnc3cc(NCc4cccs4)ccc32)cc1	?	?	-7%	i	-17%	53%
CCCCCCCC/C=C/CCCCCCCC(=O)NCCOP(=O)(O)O	-8%	nt	-11%	nt	nt	nt
COc1cc(C(=O)Oc2c(Sc3ccc(C)cc3)c(C)nn2-c2ccccc2)cc(OC)c1OC	nt	-24%	nt	i	-15%	-4%
O=C1OCCC1Sc1nc2ccccc2c(=O)n1Cc1ccccc1 (configuration not stated)	-9%[10 µM]	0%	1%	i	18%	nt
c1ccc(OCCOc2ccccc2-c2nnco2)cc1	0%	-2%	3%	i	4%	34%
Cc1ccc2nc(-c3cccc(NC(=O)c4ccco4)c3)[nH]c2c1	?	-10%	14%	i	-42%	47%
COc1cc(CCC(=O)Nc2ccc(Cl)c(C(F)(F)F)c2)cc(OC)c1OC	4%	?	36%	i	-31%	-1%
CCCCCCCCCC[N+](C)(C)CC/C=C1/c2ccccc2Sc2ccc(Cl)cc21	-1%	?	32%	7.9µM*	-107%	nt
Cc1cc2c(=Cc3ccc(N(C)C)cc3)c3ccccc3n2[n+]1C	nt	6.3µM*	nt	?	-29%	10µM*
COc1ccc(OC)c(C(=O)N2CCc3c(cnc(C)c3CNS(=O)(=O)N(C)C)C2)c1	nt	nt	nt	i	nt	nt
Cc1oc2ncn(C)c(=O)c2c1C(=O)NCCCN1CCCCC1C (configuration not stated)	nt	-4%	nt	i	0%	3%
CC(=O)OCC1OC(Oc2cc(OC(C)=O)c3c(=O)cc(-c4ccc(OC(C)=O)c(OC(C)=O)c4)oc3c2)C(OC(C)=O)C(OC(C)=O)C1OC(C)=O (configuration not stated)	16µM*	nt	25µM*	nt	nt	nt
CCNc1ccccc(C(=O)/C=C/c2ccc3c(c2)OCO3)c1=O	?	?	7.9µM*	i	-26%	7%
CN(C)/C=C1\C=Cc2ccccc21	nt	?	nt	nt	-27%	nt
CN1CCN(C(=S)NC(=O)c2ccc(S(=O)(=O)N3CCOCC3)cc2)CC1	?	-1%	10µM*	i	24%	nt
O=C(N/N=C\c1ccccc1O)c1ccccc1O	35µM*	nt	1µM*	nt	nt	nt
CCN1CCN(C(=S)NC(=O)c2cccs2)CC1	?	-22%	6.3µM*	i	5%	17%
CC(=O)Nc1ccccc1-c1nc(CNC(=O)c2ccc(F)c(F)c2)c(C)o1	nt	nt	nt	i	nt	nt
O=C(Cc1cccs1)Nc1ccccc1-c1nc2ccccc2[nH]1	3%	-21%	1%	i	-36%	-12%
COc1ccccc1/C=C(\C#N)C(=O)NCC1CCCO1 (configuration not stated)	nt	3%	nt	i	-3%	-4%
Cc1[nH]n(-c2ccccc2)c(=O)c1/C=N/NC(=O)c1cccc(F)c1	1.3µM*	?	0.56µM*	?	16µM*	nt
C#CCOCCOCCOCCNc1nc(N2CCN(C(=O)CCCCCCCCCCNC(=O)[C@H](CCCCN)n3cc(CCCC(=O)O)nn3)CC2)nc(N2CCN(C(=O)CCCCCCCCCCNC(=O)[C@H](CCCN=C(N)N)n3cc(C[C@@H](C)CC)nn3)CC2)n1	nt	?	nt	28µM*	-100%	?
CCOc1ccc(CNc2cc(C)nc3nc(-c4cccc(C)c4)nn23)cc1OC	nt	nt	nt	nt	-60%	nt
CCN(CC)CCN(C(=O)CCS(=O)(=O)c1ccccc1)c1nc2cc(C)cc(C)c2s1	-29%	16µM*	20µM*	i	18µM*	-30%
Cc1onc(-c2ccccc2)c1C(=O)Nc1ccccc1NC(=O)c1c(-c2ccccc2)noc1C	-7%	?	-20%	i	0%	-7%
CCc1ccc(OCc2ccccc2C(=O)Nc2ccc3nc(C)cc(N)c3c2)cc1	?	4µM*	11µM*	nt	4µM*	17µM*
CC1=Nc2cccc3cccc(c23)N1	-20%	-5%	13µM*	i	-15%	-29%
O=C(Oc1ccccc1)N1CCC2(CC1)CCN(c1ccncc1)CC2	-10%	nt	-11%	nt	nt	nt
